Measured values: PubChem BioAssay AID1578 (Sanford-Burnham Center for Chemical Genomics, 2009)
The campaign covered roughly 290,000 compounds. About 3,000 (1%) were called active. This excerpt belongs to a sample that is enriched for actives. Unmarked numbers belong to inactive results. Rule as the data show it: active = inhibition mostly above about 36% (no sharp cut-off); inactive = mostly below about 34%.

Test: NOD1 signaling inhibitors, primary screen, cell-based, luminescence, uHTS (AID 1578);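 also: HEK-293T reporter cells stimulated with the NOD1 agonist gamma-tri-DAP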
Settings: NOD1-driven NF-kB luciferase reporter cells, at 4 µM, stronger effect = higher value

Question: For Cc1cc(S(=O)(=O)Nc2ccc3c(c2)n(C)c(=O)n3C)ccc1F, which inhibition is on record?
Answer: 0.4%

Question: With N#Cc1c(N2CCCC(O)C2)nc(N)c2c(N)nc3c(c12)CC(=O)N3C12CC3CC(CC(C3)C1)C2 (centres undefined) as the compound, how does the inhibition read?
Answer: 72% (active)

Question: With CCCCc1c(O)nc(SCC(=O)c2ccccc2)n(-c2ccccc2)c1=O as the compound, how does the inhibition read?
Answer: -1.5%

Question: Which inhibition does the source give for O=C1c2ccccc2C(=O)C1c1ccccn1 here?
Answer: -8.4%

Question: With CCOc1cc(C(C(=O)NCC2CCCO2)N(C(=O)Cn2nnc3ccccc32)c2ccccc2C(C)=O)ccc1O (centres undefined) as the compound, how does the inhibition read?
Answer: -47.9%

Question: For CCOc1ccc(C(=O)NCc2ccncc2)cc1, which inhibition is on record?
Answer: -14.8%

Question: For Cc1cc(Br)ccc1OCCCCNCCO, which inhibition is on record?
Answer: -40.2%

Question: For O=C(c1cc(COc2ccc3ncccc3c2)on1)N1CCC(O)CC1, which inhibition is on record?
Answer: 0.3%

Question: Which inhibition does the source give for O=C(CNS(=O)(=O)c1cccc2nsnc12)NC1CCCCC1 here?
Answer: -5.2%

Question: Which inhibition does the source give for Nc1c(Cl)ncnc1N/N=C/c1ccnc2ccccc12 here?
Answer: 8.6%

Question: Which inhibition does the source give for CC(=O)c1cccc(NC(=O)c2cnn3ccccc23)c1 here?
Answer: -1%

Question: With CC1CC(C)CN(S(=O)(=O)c2ccc(Oc3ccc([N+](=O)[O-])cc3)cc2)C1 (centres undefined) as the compound, how does the inhibition read?
Answer: 36.9%

Question: Which inhibition does the source give for Fc1ccc(-c2nc3nc4ccccc4nc3n2Cc2ccco2)cc1 here?
Answer: -13.7%

Question: With CCCn1c(N)c(N(CCOC)C(=O)/C=C/c2cccc(Cl)c2)c(=O)[nH]c1=O as the compound, how does the inhibition read?
Answer: -16.5%

Question: With O=C(CS(=O)(=O)c1ccccc1)Nc1ncc([N+](=O)[O-])s1 as the compound, how does the inhibition read?
Answer: -39%

Question: For CC(=O)c1ccc(NC(=O)C2CCCN(C(=O)c3ccc(Cl)cc3)C2)cc1 (centres undefined), which inhibition is on record?
Answer: -22.6%

Question: Which inhibition does the source give for CN(CCO)c1cnccn1 here?
Answer: -22.7%

Question: For O=C(CSc1nc2ccccc2c(=O)n1CCCN1CCOCC1)c1c[nH]c2ccccc12, which inhibition is on record?
Answer: 41%

Question: With Cc1nn(C)c(Cl)c1NC(=O)OCc1ccccc1 as the compound, how does the inhibition read?
Answer: -9.7%

Question: For O=C(N/N=C/c1ccccn1)c1ccc(NC(=O)c2cccc([N+](=O)[O-])c2)cc1, which inhibition is on record?
Answer: -22.2%

Question: For CCOc1ccc(S(=O)(=O)N(CC)CC(=O)N2CCOCC2)cc1C, which inhibition is on record?
Answer: -22.7%

Question: For N=c1ccn(Cc2ccc(Cl)cc2)cc1, which inhibition is on record?
Answer: 30.5%

Question: Which inhibition does the source give for CC1CN(C(=O)c2cc3ccccc3oc2=O)CC(C)O1 (centres undefined) here?
Answer: 0.9%

Question: Which inhibition does the source give for CCn1nc(NC(=O)c2cccnc2)c2cc3cccc(C)c3nc21 here?
Answer: -11.6%

Question: Which inhibition does the source give for COC(=O)N/N=C/c1ccc([N+](=O)[O-])s1 here?
Answer: -14.7%

Question: For O=C1N(c2ccccc2)C[C@@H]2C[C@@H](c3cccs3)N3CCC[C@@]123, which inhibition is on record?
Answer: -35.1%

Question: For Nc1ccc2c3c(cccc13)C(=O)N(c1ccccc1)C2=O, which inhibition is on record?
Answer: -19.1%

Question: With COC(=O)C(Cc1c[nH]c2ccccc12)NC(=O)CNC(C)=O (centres undefined) as the compound, how does the inhibition read?
Answer: 6.8%

Question: With Cc1nnsc1NC(=O)OCc1ccc(C(C)(C)C)cc1 as the compound, how does the inhibition read?
Answer: 58.9%

Question: With CC(=O)N/C(=C\c1ccc(F)cc1)C(=O)OCc1ccccc1 as the compound, how does the inhibition read?
Answer: -8%

Question: For Cc1cc(Nc2ccccc2)nc(NCc2ccccc2)n1, which inhibition is on record?
Answer: 52.7%

Question: Which inhibition does the source give for CC(C)(C)C(=O)COC(=O)CCc1nc2ccccc2[nH]c1=O here?
Answer: 2.2%

Question: For COc1ccc(-c2cc(C(=O)N3CCN(S(=O)(=O)c4ccccc4)CC3)[nH]n2)cc1, which inhibition is on record?
Answer: 4.3%

Question: Which inhibition does the source give for CN1C(=O)/C(=C/c2ccc(C(F)(F)F)cc2)Sc2ccc(C(=O)N3CCN(c4ccccn4)CC3)cc21 here?
Answer: 17.8%

Question: Which inhibition does the source give for O=c1cc(COc2ccc(Cl)c(Cl)c2)nc2sccn12 here?
Answer: -5.4%

Question: Which inhibition does the source give for COc1cc(NC(=S)NCc2cccnc2)c(OC)cc1Cl here?
Answer: -26.2%

Question: For COc1cc(OC)cc(C(=O)Nc2ccc(S(=O)(=O)N3CCOCC3)cc2)c1, which inhibition is on record?
Answer: -9.3%

Question: For C=CCOC(=O)c1sc(NC(=O)c2ccc(OC)cc2)nc1C, which inhibition is on record?
Answer: -27.6%

Question: With O=C(CCl)Nc1c[nH]c(=O)[nH]c1=O as the compound, how does the inhibition read?
Answer: -31.2%

Question: For O=C(NCc1cccnc1)C1CCCN(S(=O)(=O)c2cccc3nsnc23)C1 (centres undefined), which inhibition is on record?
Answer: -7.8%

Question: For CCCCNC(=S)Nc1ccc(Cl)cc1, which inhibition is on record?
Answer: 0.1%

Question: For COc1ccc(N2CCN(C(=O)CSc3nnc4c(C)cc5ccccc5n34)CC2)cc1, which inhibition is on record?
Answer: -15.6%

Question: With O=C(CCCc1ccccc1)c1ccc2c(c1)OCCO2 as the compound, how does the inhibition read?
Answer: 54.9% (active)

Question: With CSCCC(NC(=O)c1cccc(C)c1)C(=O)Nc1sccc1C(N)=O (centres undefined) as the compound, how does the inhibition read?
Answer: 68.6% (active)

Question: With CC(Sc1nc(-c2ccccc2)cc(C(F)(F)F)n1)C(=O)N1CCC(C(N)=O)CC1 (centres undefined) as the compound, how does the inhibition read?
Answer: 62.8% (active)

Question: Which inhibition does the source give for O=C(NC(=S)Nc1cccc2cccnc12)c1ccccc1 here?
Answer: -2.9%

Question: With COc1ccc(-c2nc3ccccn3c2NCc2ccc3c(c2)OCO3)cc1 as the compound, how does the inhibition read?
Answer: -27.1%

Question: With O=C1N=C2N(CCN3CCCCC3)c3ccccc3N2/C1=C\c1ccc([N+](=O)[O-])o1 as the compound, how does the inhibition read?
Answer: 84.9% (active)

Question: Which inhibition does the source give for Cc1cccc(C)c1OCc1nnc(SCC(=O)Nc2ccc(N3CCOCC3)cc2)o1 here?
Answer: 17.6%

Question: For Cc1cccc(NCc2ccc(O)c3ncccc23)c1, which inhibition is on record?
Answer: -29%

Question: Which inhibition does the source give for O=C(NCC(=O)N1CC(O)CC1C(=O)N1CC(O)CC1C(=O)OCc1ccccc1)OCc1ccccc1 (centres undefined) here?
Answer: -13.7%

Question: With O=C(NC1CCCCCCC1)c1cc(COc2ccc3ncccc3c2)on1 as the compound, how does the inhibition read?
Answer: 44.4% (active)

Question: For CC(CN1CCOCC1)OC(=O)c1ccc(Br)cc1 (centres undefined), which inhibition is on record?
Answer: -14.8%

Question: For O=C(Cc1ccc(Br)cc1)OCC(=O)N1CCc2ccccc2C1, which inhibition is on record?
Answer: -12.8%

Question: With Cc1ccc(Cn2nnc3c(=O)n(Cc4cccc(C)c4)cnc32)cc1 as the compound, how does the inhibition read?
Answer: 3.6%

Question: Which inhibition does the source give for CC(Oc1ccc(Cl)cc1Cl)C(=O)NC(=S)N1CCc2ccccc21 (centres undefined) here?
Answer: 102% (active)

Question: With CCCCN1C=CC(=C2C(=O)c3ccccc3C2=O)C=C1 as the compound, how does the inhibition read?
Answer: 95.3% (active)

Question: Which inhibition does the source give for Cc1ccc2cc(C#N)c(NCCNC(=S)NCCCN(C)C)nc2c1C here?
Answer: -23.4%

Question: For CC1CCCN(c2nc3ccccc3nc2C(C#N)S(=O)(=O)c2cccs2)C1 (centres undefined), which inhibition is on record?
Answer: 13.4%
